Experimental findings from PubChem BioAssay AID743279 (National Center for Advancing Translational Sciences (NCATS), 2014) are described below.

Each structure is given as a SMILES string. Hit rate of the full screen: of about 360,000 compounds, about 17,000 (4.7%) were called active. Inconclusive results (about 5%) are left out. Rule as the data show it: active = activity change below about -50%; inconclusive = mostly about -30% to -49%; inactive = weaker than that. This excerpt belongs to a sample that is enriched for actives. Where a SMILES comes first, the peptide text is derived from it. The star is where a group is joined. Bz = O=C(c1ccccc1)*
% is scaled to controls: 0 for no effect and ±100 for the full control effect.

This assay can be described thus: qHTS for Inhibitors of Inflammasome Signaling: IL-1-beta AlphaLISA Primary Screen. The conditions noted are these: THP-1 LPS/ATP IL-1B secretion, 16 h; at 57.5 µM, stronger effect = lower value. The method, boiled down:
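THP-1 cells pretreated 1 hr with compounds (up to 57.5 uM final), then stimulated with LPS (250 ng/mL final) plus ATP (1.25 mM final); secreted IL-1B measured by AlphaLISA after 16 hr, decreased signal indicating inhibition.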
On to `CSc1ccc(CCNC(=O)CS(=O)(=O)Cc2nc(-c3ccccc3F)oc2C)cc1`, for which the activity change was 9.85% (inactive). Regarding `CCOC(=O)N1CCC(NC(=O)Cn2cc3c(n2)CCCCC3)CC1`, the activity change is 2.25% (inactive). `O=C(COc1ccc2ccccc2c1)N1CCN(C(=O)c2cccs2)CC1`: the activity change is -11.7% (inactive).

For `Cc1cccc(NC(=S)Nc2ccc3cn[nH]c3c2)c1`, the activity change was -16.5% (inactive).

For `O=c1c2c(nc3cc(-c4cccc(Cl)c4)[nH]n13)CCCC2`, the activity change is -102% (active). The same measure for `COc1ccc(C2Nc3ccccc3C(=O)N2c2ccc(F)cc2)cc1Cn1nnc2ccccc21` (stereo unspecified): -12.7% (inactive).

For the molecule `Cc1ncoc1C(=O)N1CCCC(C(=O)c2ccc3c4c(cccc24)CC3)C1` (stereo unspecified), the activity change was -21.9% (inactive). The same measure for `CNC[C@H]1OCc2cnnn2CCCC(=O)N([C@H](C)CO)C[C@@H]1C`: -6.3% (inactive); for `O=C(CCl)Nc1cccc(CP(=O)(c2ccccc2)c2ccccc2)c1`: -99.8% (active); for `CC(=O)NCCc1ccc(S(=O)(=O)N(C)C2CCS(=O)(=O)C2)cc1` (stereo unspecified): 0% (inactive). The same measure for `CCOc1ccc(OCc2ccc(C(=O)Nc3cccc(C)n3)o2)cc1`: -69% (active).

On to `O=C(NC(Cc1ccccc1)C(=O)N1CCCC1C(=O)O)c1ccccc1` (stereo not drawn) (Bz-Phe-Pro-OH; configuration not given here), for which the activity change is 6.95% (inactive). As to `O=C(NCCCN1CCOCC1)c1ccc([N+](=O)[O-])cc1[N+](=O)[O-]`, the activity change was 47.3% (inactive). The same measure for `COc1cc(CCN=Cc2ccccc2O)c([N+](=O)[O-])cc1OC`: 13.4% (inactive); for `Cc1ccc(S(=O)(=O)N2C[C@]3(O)C[C@@H]4C(=O)N(c5ccccc5)C(=O)[C@@H]4C[C@]3(OC(=O)NC3CC3)C2)cc1`: -19.7% (inactive); for `O=C(COC(=O)/C=C/c1ccc(Cl)cc1)NC1CCS(=O)(=O)C1` (stereo unspecified): 1.68% (inactive). As to `O=C(COc1ccc(Br)cc1)OCC(=O)c1ccc[nH]1`, the activity change is -7.68% (inactive).

Turning to `COc1ccc(C)cc1N(C(=O)Cn1nnc(-c2ccc(C)o2)n1)C(C(=O)NC1CCCC1)c1ccncc1` (stereo unspecified), the activity change was 7.77% (inactive). The same measure for `Cc1nn(C)c(C)c1NS(=O)(=O)c1ccc(OC(F)(F)F)cc1`: 63% (inactive); for `C=C1C(=O)OC2C1CCC(C)=CCCC1(C)OC21` (stereo unspecified): -113% (active); for `CC1(C(=O)O)CCN1C(=O)/C=C/c1ccccc1` (stereo unspecified): 23.5% (inactive).

For `CC1(C)N=C(N)NC(Nc2ccc(Cl)cc2)=N1`, the activity change was -77.7% (active). The same measure for `O=C(Nc1ccc(Cl)cc1)c1csc([C@H]2C[C@H](O)[C@@H](CO)O2)n1`: 17.6% (inactive). `CC1CN(C(=O)c2ccc3c(c2)OCO3)OC(c2ccccc2)O1` (stereo unspecified): the activity change was -0.281% (inactive). The same measure for `OCCN1CCN(CCO)C1=S`: 15.9% (inactive); for `O=C1c2ccccc2C(c2nc3ccccc3[nH]2)N1c1ccccc1` (stereo unspecified): 81% (inactive).

`COc1ccc(C(=O)ON=C2c3ccccc3-c3ccccc32)cc1OC`: the activity change was 0% (inactive). Consider `OC(COc1ccc2c(c1)CCC2)CN1CCN(c2cccc(Cl)c2)CC1` (stereo unspecified), for which the activity change is -64.8% (active). On to `CCOC(=O)/C(=N\Nc1cc(Cl)ccc1Cl)N1CCN(C)CC1`, for which the activity change is 19% (inactive).

As to `Fc1cnc(N2CCOCC2)nc1NCc1ccccc1`, the activity change is 38.4% (inactive). Turning to `C[C@H](CO)N1C[C@H](C)[C@@H](CN(C)S(=O)(=O)c2ccc(Oc3ccccc3)cc2)OCc2cn(nn2)CCCC1=O`, the activity change was 4.67% (inactive).

For `CC(C)c1cc(C(N)=O)c(NC(=O)c2cccc(COc3ccc(Br)cc3)c2)s1`, the activity change was -75.7% (active).

Take `Cc1cc2[nH]ncc2cc1NC(=S)NC(=O)c1ccccc1`: the activity change is -1.02% (inactive). Take `O=C(NCCOc1ccccc1Cl)C(=O)Nc1ccccc1`: the activity change entry is “inactive”. Take `O=C(CCNC(=O)c1ccccc1Cl)NCc1ccco1`: the activity change was 2.08% (inactive). On to `O=C(Nc1cc(S(=O)(=O)N2CCCCC2)ccc1Cl)C1COc2ccccc2O1` (stereo unspecified), for which the activity change was -6.17% (inactive).

Consider `CCOc1ccc(CCNC(=O)CSc2cc(=O)n(C)c3ccc(Cl)cc23)cc1OCC`, for which the activity change is 15.4% (inactive). The same measure for `CC1(C(=O)NS(=O)(=O)c2ccc(Cl)cc2)CCN1C(=O)CC1CCCC1` (stereo unspecified): 24.4% (inactive). The same measure for `CC(C)(C)S(=O)(=O)N1Cc2cc(CO)cc(CCO)c2[C@H]1CCO`: 8.29% (inactive); for `COc1cccc(CN(C)CC2CCCN(CCc3ccc(Cl)cc3)C2)c1OC` (stereo unspecified): -90.5% (active). With `Cc1ccc(C(=O)CN2C(=O)NC3(CCc4ccccc43)C2=O)c(C)c1` (stereo unspecified), the activity change was -6.4% (inactive). With `COc1cc(CN2CCC(n3nccc3NC(=O)CCCc3ccccc3)CC2)ccc1O`, the activity change is 0% (inactive).

In the case of `COc1cc(/C=C/C(=O)N2c3ccccc3Sc3ccc(C(F)(F)F)cc32)cc(OC)c1OC`, the activity change was -1.9% (inactive). The same measure for `COc1ccc(Sc2ccc(NC(=O)c3cccc(Cl)c3)cc2C#N)cc1`: -1.44% (inactive). The same measure for `COC(=O)C1=CO[C@@H](O[C@@H]2O[C@H](CO)[C@@H](O)[C@H](O)[C@H]2O)C2C1C[C@H](O)[C@@H]2C` (stereo partly specified): 15.4% (inactive); for `COc1ccc(C(=O)/C=C/c2ccc(OC3CSC3)cc2)cc1`: -99.6% (active). The same measure for `CCCn1nnnc1NC(=O)COc1ccc(Cl)cc1C`: -5.09% (inactive). `C/C(=N\Nc1nncc2ccccc12)c1ccc(Cl)c([N+](=O)[O-])c1`: the activity change is -6.54% (inactive). Turning to `O=c1[nH]cnc2c1c(-c1ccccc1)cn2-c1ccc(F)cc1`, the activity change is -91.8% (active). Turning to `CCOC(=O)C1=C(CSc2nccn2C)NC(=O)NC1c1ccc(OC)cc1` (stereo unspecified), the activity change was -4.23% (inactive).

As to `CCCNC(=O)C1(C)CCN1C(=O)Cc1ccc(-c2ccccc2)cc1` (stereo unspecified), the activity change is -1.04% (inactive). In the case of `Cc1cc2nc(-c3ccc(F)cc3)c(Cc3ccsc3)n2c(C)c1Br`, the activity change is 14% (inactive).

Regarding `CN(C)CCNC(=O)c1ccc(-c2cn3c(-c4ccc(Oc5ccccc5)cc4)cnc3cn2)cc1`, the activity change was -66.3% (active). Take `S=c1[nH]nc(/C=C/c2ccccc2)o1`: the activity change is -8.62% (inactive). Consider `COc1ccc(CCNC(=O)CN2C(=O)COc3ccc(S(=O)(=O)N4CCCC4)cc32)cc1OC`, for which the activity change was -11.4% (inactive). Turning to `Cc1ccc(S(=O)(=O)CCC(=O)Nc2nnc(CC(C)C)s2)cc1`, the activity change was -3.21% (inactive). The same measure for `COc1ccc(NC(=O)C(=O)NCC(=O)Nc2cccc(C(F)(F)F)c2)cc1`: 10.7% (inactive); for `COc1cccc(CN(C)CC(=O)NCc2ccccc2Cl)c1OC`: 1.26% (inactive). The same measure for `COc1ccccc1C(=O)NC(CCSC)C(=O)N1CCN(C/C=C/c2ccccc2)CC1` (stereo unspecified): -8.53% (inactive); for `CCCCc1c(-c2ccc(Cl)cc2)ncn1CCc1ccccc1OC`: -109% (active).

Consider `COCCn1cnnc1SCC(=O)Nc1cccc(S(=O)(=O)N2CCCCC2)c1`, for which the activity change was 5.3% (inactive).
